For part of these data: Results with a measured potency or affinity are listed apart. Calls of active or inactive are those of the source. For most assays here, the call rests on the fitted dose curve.
Assays:
[1] = Ebola virus entry assay, blue channel fluorescence
[2] = Ebola virus entry assay, green fluorescence channel
[3] = Ebola virus entry assay, ratio channel readout
[4] = Ebola virus entry assay, blue channel fluorescence; remark: listed apart in the source

Measured: outcome

CC(CCc1ccccc1)NCC(O)c1ccc(O)c(C(N)=O)c1 (stereo unspecified)
inactive: all assays above

NC(=O)[C@@H]1CCCN1C(=O)[C@H](Cc1cnc[nH]1)NC(=O)[C@@H]1CCC(=O)N1
inactive: all assays above

CN1C(=O)CC(=O)N(c2ccccc2)c2cc(Cl)ccc21
inactive: all assays above

CC(=O)N=c1sc(S(N)(=O)=O)nn1C
inactive: all assays above

CCCCC(C)(O)C/C=C/[C@H]1[C@H](O)CC(=O)[C@@H]1CCCCCCC(=O)OC (stereo partly specified)
inactive: all assays above

CCCCC[C@H](O)/C=C/[C@@H]1[C@H]2C/C(=C/CCCC(=O)O)O[C@H]2C[C@H]1O
inactive: all assays above

CC(C)c1nc(N(C)S(C)(=O)=O)nc(-c2ccc(F)cc2)c1/C=C/C(O)CC(O)CC(=O)O (stereo unspecified)
inactive: all assays above

CCNC(=O)[C@@H]1CCCN1C(=O)[C@H](CCCN=C(N)N)NC(=O)[C@H](CC(C)C)NC(=O)[C@@H](CC(C)C)NC(=O)[C@H](Cc1ccc(O)cc1)NC(=O)[C@H](CO)NC(=O)[C@H](Cc1c[nH]c2ccccc12)NC(=O)[C@H](Cc1cnc[nH]1)NC(=O)[C@@H]1CCC(=O)N1
inactive: all assays above

C=C1C(=C/C=C2\CCC[C@]3(C)[C@@H]([C@H](C)CCCC(C)(C)O)CC[C@@H]23)C[C@@H](O)C[C@@H]1O
inactive: all assays above

Reference: PubChem BioAssay (NCATS)
